# Measured values reported in PubChem BioAssay.
# Several values for one entry are separate records, joined by “and”; a condition that tells them apart may be missing. Equal values may be shown once. Results filed as inconclusive are left out. For some of these results: Potency and affinity values are given separately. Activity calls are given as the source filed them.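 How the source made its calls, unless noted: active means compounds killing one labelled cell type while sparing the other, by normalised counts and ratio limits, not self-fluorescent; inactive means the rest.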 Numbered stars: 1 amine (or outer) side, 2 acyl side, 3 side chain; on linkers, the order of the positions; unused ones are H or OH. Bridge positions count the residues as written; N and C are the ends. Square brackets hold non-standard residues; d marks the D form. Peptide text beside a SMILES is read from it. I, II: the chains in the order shown. * marks the point of attachment. ξ: configuration not given here. Actinocin(9to1) = Cc1c2oc3c(C)ccc(C(=O)[*:1])c3nc-2c(C(=O)[*:2])c(N)c1=O; ΔAla(E,3-NHCONH2) = NC(=O)N/C=C(/N)C(=O)O; X1 = NC1=NCCC(C(N[*:1])C(=O)[*:2])N1; NMeV = CN[CH](C(=O)O)C(C)C; ξβ3hOrn = NCCCC(N)CC(=O)*; Dap = NC[CH](N)C(=O)O; Sar = CNCC(=O)O
# Columns and labels:
# [1] = P. berghei load reduction in hepatocytes – cell-based, HepG2, luciferase luminescence, HepG2 viability, primary screen (AID 624349; in the data active means parasite load remaining mostly below about 12%, no sharp cut-off; inactive means mostly above about 10%;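 further: 100% = mean of DMSO negative control wells on the same plate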); settings: P. berghei liver stage in HepG2, luciferase luminescence, concentration not given here; parasite load remaining: stronger effect = lower value; viability: measured here: HepG2 viability without parasites
# [2] = EMT-state selective cytotoxicity in co-culture – imaging, PC-3E GFP, TEM4-18 mCherry, primary screen (AID 1345086); settings: PC-3E GFP / TEM4-18 mCherry co-culture, imaging cell counts, at 1 µM; for red/green cell ratio (normalised): actives lie on both sides, counts scaled to control wells, 1 = unselective;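 on all read-outs here: cells exposed to compound for 72 h before imaging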;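 on red/green cell ratio (normalised): normalised mesenchymal count divided by normalised epithelial count so high means epithelial killing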
# [3] = viability loss with induced miR-34 in A549 – imaging, A549 dox-inducible miR-34, nuclei and caspase counts, primary screen (AID 1347080;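 active means compounds whose cell count with miR-34 switched on is under 0.7 times the count with it off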); settings: A549 miR-34 inducible, Hoechst nuclei count, 48 h
# [4] = target: NAD(+) hydrolase SARM1 (Homo sapiens) (UniProt Q6SZW1); test: blocking NAD cleavage by SARM1 SAM-TIR – cell lysate, NAD-Glo luminescence (AID 1508614;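 active means compound whose remaining NAD level is above about 45 nM, limit read from the data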); settings: SAM-TIR HEK293T lysate NADase, at 1 µM, stronger effect = higher value
# Chain of NAD(+) hydrolase SARM1 (Homo sapiens) (Q6SZW1 whole entry, looked up, the tested form may be a part): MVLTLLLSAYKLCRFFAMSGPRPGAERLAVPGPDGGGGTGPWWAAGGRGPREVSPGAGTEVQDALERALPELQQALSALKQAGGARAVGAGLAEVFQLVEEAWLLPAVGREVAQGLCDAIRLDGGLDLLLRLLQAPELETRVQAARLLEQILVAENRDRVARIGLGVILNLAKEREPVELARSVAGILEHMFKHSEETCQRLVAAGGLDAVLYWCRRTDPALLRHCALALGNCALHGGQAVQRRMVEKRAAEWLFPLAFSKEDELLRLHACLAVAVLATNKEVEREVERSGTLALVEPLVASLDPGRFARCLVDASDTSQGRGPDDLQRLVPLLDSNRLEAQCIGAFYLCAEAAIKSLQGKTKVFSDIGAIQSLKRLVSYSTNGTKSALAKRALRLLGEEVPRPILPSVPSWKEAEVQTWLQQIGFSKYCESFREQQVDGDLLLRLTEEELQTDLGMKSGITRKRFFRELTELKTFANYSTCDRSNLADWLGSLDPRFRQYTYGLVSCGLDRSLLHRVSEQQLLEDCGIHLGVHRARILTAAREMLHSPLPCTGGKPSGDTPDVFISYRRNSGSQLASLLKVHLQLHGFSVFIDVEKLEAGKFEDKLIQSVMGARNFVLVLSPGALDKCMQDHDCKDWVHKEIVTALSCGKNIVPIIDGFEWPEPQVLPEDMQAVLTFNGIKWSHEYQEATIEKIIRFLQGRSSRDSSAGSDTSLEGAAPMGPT
# [5] = target: Mitogen-activated protein kinase 7 (Homo sapiens) (UniProt Q13164); test: Gal4-ERK5 driven luciferase induction – cell-based, HTS, primary screen (AID 1508626;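 active means luciferase signal above three times the same-plate solvent-only control wells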;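 further: luciferase driven by Gal4-ERK5 fusion binding five Gal4 sites before minimal TATA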); settings: HeLa Gal4-ERK5 transactivation, 18 h, at 5 µM, stronger effect = higher value
# Chain of Mitogen-activated protein kinase 7 (Homo sapiens) (Q13164 whole entry, looked up, the tested form may be a part): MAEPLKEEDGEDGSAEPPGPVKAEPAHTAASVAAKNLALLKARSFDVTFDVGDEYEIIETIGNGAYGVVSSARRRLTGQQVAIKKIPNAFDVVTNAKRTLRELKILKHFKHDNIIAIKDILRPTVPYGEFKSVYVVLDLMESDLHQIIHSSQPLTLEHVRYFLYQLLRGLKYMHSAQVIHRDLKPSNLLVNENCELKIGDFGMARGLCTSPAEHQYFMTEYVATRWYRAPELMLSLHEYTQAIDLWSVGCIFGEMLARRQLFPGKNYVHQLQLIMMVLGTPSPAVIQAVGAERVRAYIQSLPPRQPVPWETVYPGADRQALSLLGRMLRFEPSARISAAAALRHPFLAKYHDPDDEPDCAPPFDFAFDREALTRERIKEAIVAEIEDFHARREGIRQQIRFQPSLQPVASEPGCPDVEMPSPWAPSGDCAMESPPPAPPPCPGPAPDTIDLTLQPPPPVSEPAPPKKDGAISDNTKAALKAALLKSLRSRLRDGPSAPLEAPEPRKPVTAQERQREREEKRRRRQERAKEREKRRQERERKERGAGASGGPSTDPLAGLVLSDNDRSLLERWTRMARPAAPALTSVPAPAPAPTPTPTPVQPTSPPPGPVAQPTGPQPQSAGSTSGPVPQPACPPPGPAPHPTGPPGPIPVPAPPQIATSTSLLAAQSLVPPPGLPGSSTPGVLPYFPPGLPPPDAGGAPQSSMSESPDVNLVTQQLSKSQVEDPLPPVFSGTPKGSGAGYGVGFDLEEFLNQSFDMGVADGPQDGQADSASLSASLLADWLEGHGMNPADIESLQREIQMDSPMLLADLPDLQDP
# [6] = blockers of polyQ-driven CASP3 activation – cell-based (AID 1583); settings: polyglutamine-induced caspase-3 activation, cell assay; stronger effect = higher value;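 tested at 10 µM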
# [7] = yeast 75Q aggregation reduction – 75Q-TubU reporter (AID 1593); settings: Yeast 75Q polyglutamine aggregation reporter
# [8] = glutamate excitotoxicity neuroprotectants – cell-based, TUNEL DNA degradation staining, MNGlu (AID 1594; call rule not given here); settings: motor neurons, glutamate-induced death, at 1 µM, stronger effect = higher value
# [9] = restoration of touch response, mutant HTT neurons – whole organism, C. elegans mechanosensory neurons, N-terminal huntingtin (AID 1599); settings: C. elegans polyQ-huntingtin mechanosensory neurons, stronger effect = higher value
# [10] = blockers of cytochrome c efflux from mitochondria – biochemical, purified mitochondria (AID 1603); settings: stronger effect = lower value;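 further: mouse liver mitochondria challenged with calcium chloride; signal normalized to the plate average as 100%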
# [11] = polyglutamine aggregate formation blockers (AID 1604); settings: polyglutamine-induced protein aggregation inhibition assay; stronger effect = higher value; tested at 2.5 µM
# [12] = glutamate transport activators, MN-1 cells, MN-1 cell line (AID 1612); settings: MN-1 motor neuron cells, stronger effect = higher value;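 further: tested at 1 µM final; 0% = mean of DMSO vehicle wells on each plate; positive means more glutamate uptake than control and negative means less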
# [13] = GFP-Q80 aggregate reduction, neuronal-like cells, cell-based, NGF-treated PC12, GFPQ80 (AID 1614); settings: PC12 NGF-treated GFP-polyQ80 inclusion reduction;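 further: lower means fewer inclusions and 0 means no inclusions at all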
# [14] = 75Q-TubH aggregate inhibition, S. cerevisiae, yeast (AID 1616); settings: S. cerevisiae 75Q-TubH polyglutamine aggregation suppression; stronger effect = higher value
# [15] = rescue of PC12 cells from polyQ htt toxicity – LDH release (AID 1610); settings: PC12 mutant huntingtin toxicity, final LDH at 4 uM, stronger effect = lower value
# [16] = measured here: epithelial PC-3E GFP cell survival
# [17] = measured here: mesenchymal TEM4-18 mCherry cell survival
# [18] = stronger effect = lower value, cell number ratio, induced over uninduced
# [19] = measured here: relative caspase fold change +Dox/-Dox
# [20] = measured here: total cells with miR-34 induction, stronger effect = lower value
# [21] = measured here: total cells without miR-34 induction
smiles,measurement,setting,value
Cc1c2oc3c(C)ccc(C(=O)OC(C)C4NC(=O)C(C(C)C)N(C)C(=O)CN(C)C(=O)C5CCCN5C(=O)C(C(C)C)NC4=O)c3nc-2c(C(=O)OC(C)C2NC(=O)C(C(C)C)N(C)C(=O)CN(C)C(=O)C3CCCN3C(=O)C(C(C)C)NC2=O)c(N)c1=O (centres undefined) (I: cyclo([Sar][NMeV]TVP) / II: cyclo([Sar][NMeV]TVP); linker I:3-II:3 via Actinocin(9to1); configuration not given here),parasite load remaining,[1],-0.105% (inactive)
same,viability,[1],76.4%
same,red/green cell ratio (normalised),[2],1.97 (active)
same,normalised cell number,[2]; [16],0.25
same,normalised cell number,[2]; [17],0.49
same,fold change,[3]; [18],0.996 (inactive)
same,fold change,[3]; [19],1.67
same,cell count,[3]; [20],2910
same,cell count,[3]; [21],2920
C[C@]12C=CC(=O)C=C1CCC1C2[C@@H](O)C[C@@]2(C)C1CC[C@]2(O)C(=O)COC(=O)CCC(=O)O (some centres undefined),parasite load remaining,[1],61.5% (inactive)
same,viability,[1],98%
same,red/green cell ratio (normalised),[2],0.99 (inactive)
same,normalised cell number,[2]; [16],1.15
same,normalised cell number,[2]; [17],1.14
same,fold change,[3]; [18],0.822 (inactive)
same,fold change,[3]; [19],2.28
same,cell count,[3]; [20],7880
same,cell count,[3]; [21],9580
OC[C@@H](O)C(O[C@@H]1O[C@H](CO)[C@H](O)[C@H](O)[C@H]1O)[C@H](O)[C@@H](O)CO (some centres undefined),parasite load remaining,[1],63.4% (inactive)
same,viability,[1],99.9%
same,red/green cell ratio (normalised),[2],1.21 (inactive)
same,normalised cell number,[2]; [16],0.87
same,normalised cell number,[2]; [17],1.06
same,fold change,[3]; [18],0.87 (inactive)
same,fold change,[3]; [19],4.32
same,cell count,[3]; [20],11300
same,cell count,[3]; [21],13000
CC(C)(C)NC[C@H](O)COc1ccccc1C1CCCC1,red/green cell ratio (normalised),[2],1.04 (inactive)
same,normalised cell number,[2]; [16],1.13
same,normalised cell number,[2]; [17],1.17
same,remaining NAD,[4],10 nM (inactive)
"NCCCC(N)CC(=O)NCC1NC(=O)C(CO)NC(=O)C(N)CNC(=O)C(C2CCN=C(N)N2)NC(=O)/C(=C\NC(N)=O)NC1=O (stereo not drawn) (H-[Dap]S[Dap](ξβ3hOrn)[ΔAla(E,3-NHCONH2)][X1]; lactam 1-C; configuration not given here)",parasite load remaining,[1],84% (inactive) and 54.2% (inactive)
same,viability,[1],74.9% and 94.9%
same,red/green cell ratio (normalised),[2],0.98 (inactive)
same,normalised cell number,[2]; [16],1.11
same,normalised cell number,[2]; [17],1.09
same,fold change,[3]; [18],0.856 (inactive)
same,fold change,[3]; [19],1.07
same,cell count,[3]; [20],11300
same,cell count,[3]; [21],13200
C#C[C@]1(OC(C)=O)CCC2C3CCC4=C/C(=N/O)CCC4C3CC[C@@]21CC (some centres undefined),parasite load remaining,[1],66.7% (inactive)
same,viability,[1],100%
same,red/green cell ratio (normalised),[2],0.75 (inactive)
same,normalised cell number,[2]; [16],1.02
same,normalised cell number,[2]; [17],0.76
same,fold change,[3]; [18],0.914 (inactive)
same,fold change,[3]; [19],2.93
same,cell count,[3]; [20],11600
same,cell count,[3]; [21],12700
CC(C)c1ccc2c(c1)CCC1C(C)(C(N)=O)CCCC21C (centres undefined),red/green cell ratio (normalised),[2],1.04 (inactive)
same,normalised cell number,[2]; [16],1.22
same,normalised cell number,[2]; [17],1.27
same,luciferase signal,[5],64 AU (inactive)
Nc1ccc(C(=O)O)c(O)c1 (tested in a mixture with another compound),inhibition,[6],-9.55%
same,score,[7],1.25
same,protection,[8],60% (active)
same,rescue above control,[9],-2.24
same,cytochrome c release ratio,[10],0.96
same,inhibition of aggregation,[11],69%
same,glutamate uptake change,[12],-12.2%
same,inclusion score,[13],2
same,aggregation suppression score,[14],1.1
same,parasite load remaining,[1],155% (inactive)
same,viability,[1],85.3%
same,red/green cell ratio (normalised),[2],0.93 (inactive)
same,normalised cell number,[2]; [16],1.14
same,normalised cell number,[2]; [17],1.06
same,remaining NAD,[4],10 nM (inactive)
COc1ccc(/C=C/C(=O)c2ccc(O)cc2O)cc1,red/green cell ratio (normalised),[2],1.07 (inactive)
same,normalised cell number,[2]; [16],0.93
same,normalised cell number,[2]; [17],0.99
same,luciferase signal,[5],100 AU (inactive)
CCCCCCCCCCCCCCCC(=O)OCC(O)CO (centres undefined),red/green cell ratio (normalised),[2],0.84 (inactive)
same,normalised cell number,[2]; [16],1.14
same,normalised cell number,[2]; [17],0.96
same,luciferase signal,[5],72 AU (inactive)
O=C(O)/C=C/C=C/c1ccc2c(c1)OCO2,red/green cell ratio (normalised),[2],1.14 (inactive)
same,normalised cell number,[2]; [16],0.9
same,normalised cell number,[2]; [17],1.03
same,luciferase signal,[5],24 AU (inactive)
COc1ccc(-c2oc3cc(OC)c(OC)c(OC)c3c(=O)c2OC)cc1,red/green cell ratio (normalised),[2],1.04 (inactive)
same,normalised cell number,[2]; [16],1.02
same,normalised cell number,[2]; [17],1.05
same,luciferase signal,[5],72 AU (inactive)
O=C1C=CC(=O)c2c(O)c(Cl)c(Cl)c(O)c21,red/green cell ratio (normalised),[2],1 (inactive)
same,normalised cell number,[2]; [16],1.04
same,normalised cell number,[2]; [17],1.04
same,luciferase signal,[5],12 AU (inactive)
COc1ccc2oc3ccccc3c(=O)c2c1,red/green cell ratio (normalised),[2],0.95 (inactive)
same,normalised cell number,[2]; [16],1.2
same,normalised cell number,[2]; [17],1.14
same,luciferase signal,[5],88 AU (inactive)
CC(=O)O[C@@H]1CC2C(C)(C)C(=O)C3OC3[C@]2(C)C2CC[C@@]3(C)[C@H](c4ccoc4)OC(=O)C4OC43[C@@]21C (some centres undefined),red/green cell ratio (normalised),[2],1.04 (inactive)
same,normalised cell number,[2]; [16],1.01
same,normalised cell number,[2]; [17],1.05
same,luciferase signal,[5],4 AU (inactive)
OCC(S)CS (centres undefined),inhibition,[6],11.1%
same,score,[7],-0.34
same,rescue above control,[9],28.1
same,cytochrome c release ratio,[10],0.92
same,inhibition of aggregation,[11],68.7%
same,normalised LDH release,[15],0.667
same,glutamate uptake change,[12],23.2%
same,aggregation suppression score,[14],-0.815
same,red/green cell ratio (normalised),[2],1.01 (inactive)
same,normalised cell number,[2]; [16],0.72
same,normalised cell number,[2]; [17],0.73
same,remaining NAD,[4],10 nM (inactive)
same,luciferase signal,[5],92 AU (inactive)
CC(=O)Oc1cc(OC(C)=O)c2c(c1)O[C@H](c1ccc(OC(C)=O)c(OC(C)=O)c1)[C@@H](OC(C)=O)C2,red/green cell ratio (normalised),[2],0.85 (inactive)
same,normalised cell number,[2]; [16],0.98
same,normalised cell number,[2]; [17],0.84
same,luciferase signal,[5],16 AU (inactive)
COc1cc2c(cc1OC)-c1c(oc3cc(O)cc(O)c3c1=O)CO2,red/green cell ratio (normalised),[2],1.08 (inactive)
same,normalised cell number,[2]; [16],1.02
same,normalised cell number,[2]; [17],1.09
same,luciferase signal,[5],16 AU (inactive)
CC(=O)Oc1ccc2c(c1C(C)C)CCC1C(C)(C)CCC[C@]21C (some centres undefined),red/green cell ratio (normalised),[2],0.8 (inactive)
same,normalised cell number,[2]; [16],1.07
same,normalised cell number,[2]; [17],0.86
same,luciferase signal,[5],20 AU (inactive)
CNC(C)[C@@H]1CC[C@@H](N)[C@@H](OC2[C@@H](N)C[C@@H](N)[C@H](OC3OC[C@](C)(O)[C@H](NC)[C@H]3O)[C@H]2O)O1 (some centres undefined),inhibition,[6],-0.7%
same,score,[7],1.63
same,rescue above control,[9],-1.8
same,cytochrome c release ratio,[10],2.33
same,inhibition of aggregation,[11],66.7%
same,glutamate uptake change,[12],1.4%
same,inclusion score,[13],2
same,aggregation suppression score,[14],1.62
same,red/green cell ratio (normalised),[2],1.29 (inactive)
same,normalised cell number,[2]; [16],1.02
same,normalised cell number,[2]; [17],1.32
same,remaining NAD,[4],10 nM (inactive)
same,luciferase signal,[5],28 AU (inactive)
COc1ccc(-c2cc(=O)c3c(OC)c(OC)c(OC)cc3o2)cc1OC,red/green cell ratio (normalised),[2],1.21 (inactive)
same,normalised cell number,[2]; [16],0.9
same,normalised cell number,[2]; [17],1.08
same,luciferase signal,[5],36 AU (inactive)
CC(=O)Oc1cc2c(c(C)c1OC(C)=O)CC=C1[C@@]2(C)CC[C@@]2(C)C3C[C@](C)(C(=O)O)CC[C@]3(C)CC[C@]12C (some centres undefined),red/green cell ratio (normalised),[2],0.58 (inactive)
same,normalised cell number,[2]; [16],1.06
same,normalised cell number,[2]; [17],0.62
same,luciferase signal,[5],48 AU (inactive)
CCCc1cc(OC)c2c(c1)OCO2,red/green cell ratio (normalised),[2],1.07 (inactive)
same,normalised cell number,[2]; [16],0.92
same,normalised cell number,[2]; [17],0.98
same,luciferase signal,[5],216 AU (inactive)
COc1cc(O)c(C(=O)/C=C/c2ccc(OC)c(O)c2)c(OC)c1,red/green cell ratio (normalised),[2],1.01 (inactive)
same,normalised cell number,[2]; [16],0.89
same,normalised cell number,[2]; [17],0.9
same,luciferase signal,[5],84 AU (inactive)
C/C1=C/CC(C)(C)/C=C/C/C(C)=C/CC1,red/green cell ratio (normalised),[2],0.95 (inactive)
same,normalised cell number,[2]; [16],1.06
same,normalised cell number,[2]; [17],1.01
same,luciferase signal,[5],60 AU (inactive)
